PubChem BioAssay AID504861 (Broad Institute, 2011)
The campaign covered roughly 1,200 compounds. About 290 (24%) were called active. Inconclusive results (about 3%) are left out.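 How the source made its calls: active means compounds lowering cell viability signal with fitted half-maximal concentration at most ten times their highest tested concentration; inconclusive means flat fit with 30 to 70% signal loss, or poor fit; inactive means the rest.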 Not all results are given here. Results with a measured potency or affinity are listed apart.

Test: HEK293T cell viability reduction, dose response, cytotoxicity control for LMP1 NF-kB inhibitor project, CellTiter-Glo luminescence, cherry-picks (AID 504861)
Conditions: CellTiter-Glo ATP luminescence, 48 h; series mostly up to 26 µM; activity change, negative = cytotoxicity: at the top concentration

SMILES	activity change, negative = cytotoxicity
O=C(O)c1ccc(N/N=C/c2cc3cc4c(cc3nc2Cl)OCCO4)cc1	-0.046% (inactive)
O=C(Cc1cccc2ccccc12)Nc1ccc(-c2cc3ccccc3oc2=O)cc1	-1.29% (inactive)
NC(=O)N/N=C/c1ccc(N2CCOCC2)s1	10.5% (inactive)
CC1(C)CC(NS(=O)(=O)c2ccc(F)cc2)CC(C)(C)N1	8.26% (inactive)
O=[N+]([O-])c1ccc(N2CCN(Cc3cccc([N+](=O)[O-])c3)CC2)cc1	-7.8% (inactive)
O=c1[nH]c(=O)n([C@H]2C[C@H](O)[C@@H](CO)O2)cc1F	-3.58% (inactive)
c1ccc(-c2nnc(-c3ccccn3)s2)nc1	-7.33% (inactive)
Cc1c(NC(=O)c2cccc(NC(=O)COc3ccccc3C#N)c2)c(=O)n(-c2ccccc2)n1C	14.7% (inactive)
Cc1ccc(C(=O)Nc2cccc(C(=O)O)c2)cc1S(=O)(=O)N1CCCCC1	-7.81% (inactive)
Cc1cccc(C)c1Nc1nc2ccccc2o1	1.76% (inactive)
COc1ccc(C=NNc2nc3ccccc3s2)cc1	-4.18% (inactive)
Cc1nc(Nc2nc3ccccc3o2)nc2c1CCC2	-4.54% (inactive)
CC1CCCN(C(=O)COC(=O)c2n[nH]c3ccccc23)C1 (stereo not drawn)	-0.648% (inactive)
COc1c(S(=O)(=O)N2CCN(c3ccc(F)cc3)CC2)ccc(Cl)c1Cl	15.6% (inactive)
CC(=O)c1ccc(-c2nc3c4ccccc4ccn3c2C(C)=O)o1	5.35% (inactive)
Cc1nn(-c2ccccc2)c(Cl)c1C1C(C#N)=C(N)Oc2n[nH]c(C)c21 (stereo not drawn)	4.68% (inactive)
CCCCN(c1ccccc1)c1ncnc(N)c1[N+](=O)[O-]	-2.28% (inactive)
CN1CCN(CCOc2ccc(Cc3ccccc3)cc2)CC1	-4.83% (inactive)
OC(CCCN1CCCCC1)(c1ccccc1)c1ccccc1	-0.532% (inactive)
COc1ccc(/C=C/C(=O)OCC(=O)NCc2ccco2)cc1OC	0.098% (inactive)
NNC(=O)c1cccc(COc2ccc3c(c2)CCC3)c1	-3.05% (inactive)
O=c1c([N+](=O)[O-])cn(Cc2ccccc2)c(=O)n1Cc1ccccc1	2.12% (inactive)
O=C1CSC(=S)N1Cc1ccccc1	7.17% (inactive)
CCOC(=O)C1=C(O)/C(=C/c2ccc(CNC(=O)C(=O)Nc3ccc(C)cc3)o2)N=C1C	2% (inactive)
O=C1CN(C(=O)c2ccc(F)c(S(=O)(=O)N3CCOCC3)c2)c2ccccc2N1	16.8% (inactive)

SMILES	activity change, negative = cytotoxicity
COC(=O)[C@H](C)[C@H]1C[C@]1(C)[C@H](NC(=O)OCc1ccccc1)c1ccccc1	1.67% (inactive)
Clc1ccccc1C1=Nn2c(nnc2-c2ccncc2)SC1	5.05% (inactive)
Cc1cc(N/N=C\c2ccc(Br)cc2)nc(-n2nc(C)cc2C)n1	5.46% (inactive)
COc1ccc(S(=O)(=O)N2CCN(C(=S)NCC3CCCO3)CC2)cc1OC (stereo not drawn)	4.99% (inactive)
Oc1c(N=NC(=S)Nc2ccccc2F)c2ccccc2n1Cc1ccccc1Cl	19.4% (inactive)
COc1ccc(C2=NN(C(=O)CSC3=NN4CCCC(=O)N=C4S3)C(c3cccc(OC)c3OC)C2)cc1 (stereo not drawn)	-3.83% (inactive)
O=C(NC1=NCCS1)c1cc2ccccc2o1	-0.619% (inactive)
O=C(O)[C@@H]1[C@H]2C[C@H]3c4[nH]c5ccccc5c4CCN3C[C@@H]2CC[C@@H]1O	10.1% (inactive)
Cc1ccnc(NC(=O)c2ccc(OCC3CCCO3)cc2)c1 (stereo not drawn)	-4.98% (inactive)
Cc1ccnc(NC(=O)c2ccc(C(=O)c3ccccc3)cc2)c1	21.4% (inactive)
COc1ccc(C(c2c(C)n(C)n(-c3ccccc3)c2=O)c2c(C)n(C)n(-c3ccccc3)c2=O)c(OC)c1OC	0.432% (inactive)
CCCNC(=O)N1CCN(S(=O)(=O)c2ccc(C)c(C)c2)CC1	5.01% (inactive)
O=C(CCC(=O)NNC(=O)Nc1cccc(Cl)c1)NCc1ccccc1	-2.26% (inactive)
Cc1cc(NCCCn2ccnc2)n2ncc(-c3ccccc3)c2n1	2.7% (inactive)
O=C(Nc1cnc2ccccn2c1=O)c1ccc(Cl)cc1Cl	5.04% (inactive)
O=C1c2cccc3c(O)ccc(c23)C(=O)N1c1ccc(Cl)cc1	5.3% (inactive)
CC(=O)c1ccc(-n2nnnc2SCC(=O)N2CCc3ccccc3C2)cc1	-0.209% (inactive)
COc1cc(N)c(Cl)cc1C(=O)NC1CCN(Cc2ccccc2)CC1	-0.368% (inactive)
CCOc1ccc(NC(=O)c2cnsn2)cc1	10.2% (inactive)
COc1ccc(-n2c(C)c(C(C)=O)c3cc(O)ccc32)cc1	0.983% (inactive)
Clc1ccc(-n2nnnc2Sc2ncnc3sccc23)cc1	10.2% (inactive)
O=C(Nc1ccc(Cl)cc1)c1ccco1	-7.91% (inactive)
COc1cc2nc(NC(=O)c3ccco3)sc(=O)c2cc1OC	-2.86% (inactive)
COc1cccc(/C=C2\SC(=S)N(CCC(=O)NCCc3ccc(O)cc3)C2=O)c1	8.59% (inactive)
COc1ccc(NC(=O)Cn2nnc(C(=O)NCc3ccccc3)c2N)c(OC)c1	6.31% (inactive)

SMILES	activity change, negative = cytotoxicity
CNC(=O)C1=NCCCc2cc(OC)c(OC)cc21	-10.9% (inactive)
CCc1ccc(/C=C2\SC(=S)N(CCCC(=O)Nc3ccccn3)C2=O)cc1	2.77% (inactive)
COc1ccc(OC)c2[nH]c(=O)c(CCNC(=O)c3ccc(S(=O)(=O)N(C)C)cc3)cc12	5.95% (inactive)
O=C(NOCc1ccccc1)c1ccc(Cl)cc1Cl	2.96% (inactive)
CCOC(=O)c1nc(NCc2ccccc2F)c2ccccc2n1	-0.295% (inactive)
C/C(=N\NS(=O)(=O)c1ccc([N+](=O)[O-])cc1)c1cccs1	7.67% (inactive)
CC1Cc2ccccc2N1c1ncnc(N)c1[N+](=O)[O-] (stereo not drawn)	-12.3% (inactive)
O=C(/C=C/Nc1ccc(F)cc1Br)c1ccccc1	-5.49% (inactive)
COc1ccc(C(=O)Nc2nnc(SCC(=O)NC3CC3)s2)cc1	1.92% (inactive)
O=C(COc1ccc2ccccc2c1)NCCNC(=O)COc1ccc2ccccc2c1	-3.57% (inactive)
Cc1ccc(C(=O)CSc2nnnn2C(C)C)c(C)c1	7% (inactive)
O=C(Nc1nnc(-c2cccs2)o1)c1cccc(C(F)(F)F)c1	8.43% (inactive)
COc1ccc(OCc2cccc(C(=O)Nn3cc([N+](=O)[O-])cn3)c2)cc1	9.18% (inactive)
COc1ccc(C(=O)Nc2cccc(C(=O)N/N=C/c3ccc(OC)cc3OC)c2)cc1	9.7% (inactive)
Cc1ccc(C(=O)N2CCN(c3ccc(NC(=O)CSc4ccc(Cl)cc4)cc3)CC2)cc1	6.23% (inactive)
Cc1nnc(SCc2cnc(-c3ccc(C(C)C)cc3)s2)n1C	-3.15% (inactive)
Cc1cc(NC(=O)CSc2ccnc(=O)[nH]2)no1	19.6% (inactive)
O=C1OCCC1Sc1nnc(-c2ccc(Cl)cc2Cl)o1 (stereo not drawn)	9.49% (inactive)
O=c1[nH]c(Nc2nc3ccccc3o2)nc2c1CCCC2	2.83% (inactive)
O=C(CC(c1ccc(F)cc1)c1ccco1)N1CCOCC1 (stereo not drawn)	4.11% (inactive)
O=C(Nc1ccc(CN2CCOCC2)cc1)c1cc2ccccn2n1	-4.33% (inactive)
Clc1ccc(-c2ccnc(Oc3ccc4ccccc4c3)n2)cc1	2.96% (inactive)
CC(C)(C)c1cc(C(=O)NNC(=O)Nc2cccc(Cl)c2)n(Cc2ccccc2)n1	10.8% (inactive)
